# Whole data set: some 8,300 sequences, median “log2 fold change of degron read counts, EGFP-low vs EGFP+ sorted cells (limma voom), compound-induced degradation” near -1.1, cut for the highest 2% near 3.2. This is one part of a sample in which the highest values are shown more often than they occur.
# T1: CRBN, Q96SW2
# T1 chain: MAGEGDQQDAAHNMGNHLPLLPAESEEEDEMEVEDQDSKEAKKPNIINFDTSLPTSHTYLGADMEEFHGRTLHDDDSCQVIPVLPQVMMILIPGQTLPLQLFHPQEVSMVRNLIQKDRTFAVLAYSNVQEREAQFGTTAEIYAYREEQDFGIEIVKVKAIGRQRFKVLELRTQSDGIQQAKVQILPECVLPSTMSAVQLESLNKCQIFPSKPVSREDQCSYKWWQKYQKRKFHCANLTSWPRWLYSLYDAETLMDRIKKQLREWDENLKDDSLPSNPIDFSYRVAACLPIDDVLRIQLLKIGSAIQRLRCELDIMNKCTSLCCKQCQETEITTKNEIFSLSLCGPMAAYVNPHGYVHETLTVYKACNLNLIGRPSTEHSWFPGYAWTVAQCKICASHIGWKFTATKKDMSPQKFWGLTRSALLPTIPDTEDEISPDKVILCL
# Target: T1, CRBN, Q96SW2
# Assay: log2 fold change of degron read counts, EGFP-low vs EGFP+ sorted cells (limma voom), compound-induced degradation; higher = more compound-induced degradation of the degron-EGFP fusion; degrons are variants of IKZF1/3 zinc finger 2; compound dose not given here
# Settings: Jurkat, 18 h
# [1] = compound: compound 19 (5-tert-butyl-thalidomide)
# [2] = compound: compound 22 (5-morpholino-thalidomide)
# [3] = compound: compound 33 (diphenyl IMiD analogue)
# 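Further: pooled lentiviral library of zinc finger degron-EGFP fusions in mCherry-positive Jurkat cells, FACS-sorted after compound exposure, with degron abundance counted by next-generation sequencing.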
Sequence,log2 fold change of degron read counts [1],log2 fold change of degron read counts [2],log2 fold change of degron read counts [3],log2 fold change of degron read counts (compound: thalidomide)
"FKCDVCGAVFTQKGNLLRHIKL [46F_47K_49D_50V_52G_53A_54V_55F_67L_, Q9UKT9]",-3.26,-3.42,-3.55,-2.43
"FVCDQCGAEFTQKGNLLRHIKL [46F_47V_49D_50Q_52G_53A_54E_55F_67L_, Q9UKT9]",-3.02,-2.35,-2.96,-1.78
"FCCNQCGASFTQKGNLLRHIKL [46F_47C_49N_50Q_52G_53A_54S_55F_67L_, Q9UKT9]",-1.43,-1.92,-0.445,-1.53
"LWCEICGFLCTQKGNLLRHIKL [46L_47W_49E_50I_52G_53F_54L_55C_67L_, Q9UKT9]",1.13,1.39,1.44,0.295
"FKCNICGAHFTQKGNLLRHIKL [46F_47K_49N_50I_52G_53A_54H_55F_67L_, Q9UKT9]",-1.74,-2.18,-2.99,-1.98
"FCCDICGAIFTQKGNLLRHIKL [46F_47C_49D_50I_52G_53A_54I_55F_67L_, Q9UKT9]",-0.218,0.0957,1.18,0.132
"FVCPVCGAIFTQKGNLLRHIKL [46F_47V_49P_50V_52G_53A_54I_55F_67L_, Q9UKT9]",-1.21,0.225,1.42,1.3
"FGCPVCGAIFTQKGNLLRHIKL [46F_47G_49P_50V_52G_53A_54I_55F_67L_, Q9UKT9]",3.73,2.12,2.5,0.899
"FRCPVCGAIFTQKGNLLRHIKL [46F_47R_49P_50V_52G_53A_54I_55F_67L_, Q9UKT9]",-1.67,-0.943,0.606,0.832
"FRCNVCGAIFTQKGNLLRHIKL [46F_47R_49N_50V_52G_53A_54I_55F_67L_, Q9UKT9]",-1.97,-2.04,-0.492,-0.595
"FFCPVCGAIFTQKGNLLRHIKL [46F_47F_49P_50V_52G_53A_54I_55F_67L_, Q9UKT9]",1.97,2.07,0.852,0.24
"FHCPVCGAIFTQKGNLLRHIKL [46F_47H_49P_50V_52G_53A_54I_55F_67L_, Q9UKT9]",0.164,0.683,1.33,-0.0983
"FQCDICGAIFTQKGNLLRHIKL [46F_47Q_49D_50I_52G_53A_54I_55F_67L_, Q9UKT9]",-1.32,2.34,1.7,3.47
"FYCNVCGAIFTQKGNLLRHIKL [46F_47Y_49N_50V_52G_53A_54I_55F_67L_, Q9UKT9]",-0.301,0.0156,-0.132,-1.44
"FQCNVCGAIFTQKGNLLRHIKL [46F_47Q_49N_50V_52G_53A_54I_55F_67L_, Q9UKT9]",-1.8,1.3,1.44,3.37
"FKCDICGAIFTQKGNLLRHIKL [46F_47K_49D_50I_52G_53A_54I_55F_67L_, Q9UKT9]",-2.93,-3.42,-2.93,-2.01
"FQCPVCGAIFTQKGNLLRHIKL [46F_47Q_49P_50V_52G_53A_54I_55F_67L_, Q9UKT9]",-0.448,3.15,2.64,3.53
"FQCEQCGAWFTQKGNLLRHIKL [46F_47Q_49E_50Q_52G_53A_54W_55F_67L_, Q9UKT9]",-2.85,-2.85,-1.86,-0.183
"FRCDICGAHFTQKGNLLRHIKL [46F_47R_49D_50I_52G_53A_54H_55F_67L_, Q9UKT9]",-1.41,-1.53,0.162,-1.18
"FACDVCGACFTQKGNLLRHIKL [46F_47A_49D_50V_52G_53A_54C_55F_67L_, Q9UKT9]",1.83,-0.406,-0.331,-2.56
"FKCNVCGANFTQKGNLLRHIKL [46F_47K_49N_50V_52G_53A_54N_55F_67L_, Q9UKT9]",-2.45,-2.95,-3.12,-2.19
"FICNICGAYFTQKGNLLRHIKL [46F_47I_49N_50I_52G_53A_54Y_55F_67L_, Q9UKT9]",-1.5,0.102,1.22,0.967
"FLCNVCGALFTQKGNLLRHIKL [46F_47L_49N_50V_52G_53A_54L_55F_67L_, Q9UKT9]",-2.4,-1.93,-0.86,-0.854
"FCCEICGHNFTQKGNLLRHIKL [46F_47C_49E_50I_52G_53H_54N_55F_67L_, Q9UKT9]",-3.4,-2.63,-3.12,-2.76
"FQCDQCGANFTQKGNLLRHIKL [46F_47Q_49D_50Q_52G_53A_54N_55F_67L_, Q9UKT9]",-2.74,-1.96,-2.34,-0.263
"FHCNICGAIFTQKGNLLRHIKL [46F_47H_49N_50I_52G_53A_54I_55F_67L_, Q9UKT9]",-0.569,0.345,-0.0029,-0.75
"FQCNICGAIFTQKGNLLRHIKL [46F_47Q_49N_50I_52G_53A_54I_55F_67L_, Q9UKT9]",-0.972,2.07,2.21,3.81
"FYCNICGAIFTQKGNLLRHIKL [46F_47Y_49N_50I_52G_53A_54I_55F_67L_, Q9UKT9]",0.725,1.63,0.601,-0.748
